From paper PMC7862700, “An all-to-all approach to the identification of sequence-specific readers for epigenetic DNA modifications on cytosine” come the findings set out here.

What all share (assay): DAPPL (digital affinity profiling via proximity ligation, sequencing); 10 mM Tris-HCl pH 7.5, 50 mM NaCl, 1 mM DTT, 4% glycerol, room temperature, 30 min; GST-TFs on glutathione beads, 16-mer random dsDNA library, 0.1% formaldehyde crosslink after washing; high values mean tight binding
In one test the target is T1, FLI1 (Homo sapiens, UniProt Q01543 1-452).
T1 sequence: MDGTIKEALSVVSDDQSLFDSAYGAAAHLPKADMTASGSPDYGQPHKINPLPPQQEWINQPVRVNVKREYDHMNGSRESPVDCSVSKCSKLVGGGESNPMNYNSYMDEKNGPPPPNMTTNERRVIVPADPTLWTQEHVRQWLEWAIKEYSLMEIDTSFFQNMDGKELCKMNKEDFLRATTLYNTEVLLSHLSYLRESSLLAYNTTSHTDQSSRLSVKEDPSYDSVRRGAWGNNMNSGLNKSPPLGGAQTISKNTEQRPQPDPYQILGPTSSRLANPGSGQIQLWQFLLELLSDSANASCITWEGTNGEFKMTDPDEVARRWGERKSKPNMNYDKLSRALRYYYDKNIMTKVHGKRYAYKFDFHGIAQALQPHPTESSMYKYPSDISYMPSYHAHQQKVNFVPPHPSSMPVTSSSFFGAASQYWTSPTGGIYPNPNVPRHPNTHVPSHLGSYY
The settings on record: protein: recombinant; tags: N-terminal GST; dsDNA, one strand shown. In a few lines:
(§1)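 Yeast served to express human transcription factors as GST fusions, which were then captured on glutathione beads and labelled with DNA barcodes. Pooled with a tag-only sample, they were incubated with 200 nmole of a 16-mer random double-stranded DNA library for 30 min at room temperature in Tris/NaCl/DTT/glycerol buffer, washed, crosslinked with 0.1% formaldehyde, ligated by proximity, amplified by PCR and sequenced. Dividing each hexamer's read frequency for a factor by its frequency for the tag-only sample gives the binding signal.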

The next test has as its target T2, ELK1 (Homo sapiens, UniProt P19419 1-428).
T2 sequence: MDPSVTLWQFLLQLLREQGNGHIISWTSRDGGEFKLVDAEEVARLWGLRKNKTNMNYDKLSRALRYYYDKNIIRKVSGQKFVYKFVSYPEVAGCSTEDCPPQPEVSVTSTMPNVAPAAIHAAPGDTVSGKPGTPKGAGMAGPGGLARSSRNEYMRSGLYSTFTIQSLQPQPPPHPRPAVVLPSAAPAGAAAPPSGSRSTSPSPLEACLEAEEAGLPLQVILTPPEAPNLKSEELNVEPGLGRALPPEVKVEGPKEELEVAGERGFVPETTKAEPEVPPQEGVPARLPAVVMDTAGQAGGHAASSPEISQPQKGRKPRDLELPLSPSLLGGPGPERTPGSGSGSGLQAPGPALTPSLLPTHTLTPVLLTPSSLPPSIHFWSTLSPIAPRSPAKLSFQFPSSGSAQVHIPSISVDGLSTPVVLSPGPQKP
The following applies: protein: recombinant; tags: N-terminal GST; dsDNA, one strand shown. In outline:
as §1

The target of a further test is T3, GABPA (Homo sapiens, UniProt Q06546 1-454).
T3 sequence: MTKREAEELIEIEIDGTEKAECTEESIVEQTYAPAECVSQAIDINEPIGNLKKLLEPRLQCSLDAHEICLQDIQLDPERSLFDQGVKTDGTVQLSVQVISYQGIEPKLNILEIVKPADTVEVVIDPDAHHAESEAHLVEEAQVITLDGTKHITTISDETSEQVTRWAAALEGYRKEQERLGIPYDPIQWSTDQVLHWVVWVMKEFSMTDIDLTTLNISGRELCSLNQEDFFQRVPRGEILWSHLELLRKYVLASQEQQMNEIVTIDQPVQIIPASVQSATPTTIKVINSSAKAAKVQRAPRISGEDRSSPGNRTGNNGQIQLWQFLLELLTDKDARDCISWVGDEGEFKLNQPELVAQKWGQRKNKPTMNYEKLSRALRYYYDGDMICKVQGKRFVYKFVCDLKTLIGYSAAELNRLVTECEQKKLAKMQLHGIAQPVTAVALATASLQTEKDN
The following applies: protein: recombinant; tags: N-terminal GST; dsDNA, one strand shown. In a few lines: as §1

The target in the next test is T4, ERG (Homo sapiens, UniProt P11308 1-479).
T4 sequence: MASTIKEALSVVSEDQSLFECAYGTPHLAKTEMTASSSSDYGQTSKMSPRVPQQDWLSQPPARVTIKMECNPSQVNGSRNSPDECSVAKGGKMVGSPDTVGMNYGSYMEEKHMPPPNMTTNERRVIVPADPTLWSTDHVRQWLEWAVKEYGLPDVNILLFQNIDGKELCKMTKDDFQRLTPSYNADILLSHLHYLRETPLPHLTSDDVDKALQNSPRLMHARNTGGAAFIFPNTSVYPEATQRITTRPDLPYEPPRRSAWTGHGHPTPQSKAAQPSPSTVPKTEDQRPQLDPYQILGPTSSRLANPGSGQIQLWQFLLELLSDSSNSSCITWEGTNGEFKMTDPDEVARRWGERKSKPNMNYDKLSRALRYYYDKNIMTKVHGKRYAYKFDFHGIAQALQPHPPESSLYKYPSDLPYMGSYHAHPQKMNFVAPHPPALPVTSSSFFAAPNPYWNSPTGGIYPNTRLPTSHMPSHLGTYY
The following applies: protein: recombinant; tags: N-terminal GST; dsDNA, one strand shown. In a few lines: as §1

For the next test, the target named is ELF1 (Homo sapiens, UniProt P32519 1-619). The following applies: protein: recombinant; tags: N-terminal GST; dsDNA, one strand shown. In a few lines: as §1
Chain of ELF1 (P32519 whole entry): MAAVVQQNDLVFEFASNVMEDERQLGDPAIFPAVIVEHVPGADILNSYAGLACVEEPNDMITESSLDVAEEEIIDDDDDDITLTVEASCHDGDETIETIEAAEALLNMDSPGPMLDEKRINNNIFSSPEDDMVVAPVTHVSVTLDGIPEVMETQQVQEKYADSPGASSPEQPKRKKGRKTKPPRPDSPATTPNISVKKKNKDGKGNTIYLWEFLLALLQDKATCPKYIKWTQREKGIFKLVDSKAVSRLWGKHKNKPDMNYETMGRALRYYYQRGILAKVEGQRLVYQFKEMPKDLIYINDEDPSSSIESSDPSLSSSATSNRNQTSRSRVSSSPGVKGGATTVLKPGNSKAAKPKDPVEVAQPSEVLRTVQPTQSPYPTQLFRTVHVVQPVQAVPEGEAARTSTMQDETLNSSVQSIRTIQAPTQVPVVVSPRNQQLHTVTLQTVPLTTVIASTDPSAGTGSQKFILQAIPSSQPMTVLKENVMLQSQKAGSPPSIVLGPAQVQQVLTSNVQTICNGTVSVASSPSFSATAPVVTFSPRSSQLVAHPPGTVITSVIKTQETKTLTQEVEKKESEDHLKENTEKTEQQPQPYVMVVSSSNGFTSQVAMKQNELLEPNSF
For the next test, the target named is T5, EHF (Homo sapiens, UniProt Q9NZC4 1-300).
T5 sequence: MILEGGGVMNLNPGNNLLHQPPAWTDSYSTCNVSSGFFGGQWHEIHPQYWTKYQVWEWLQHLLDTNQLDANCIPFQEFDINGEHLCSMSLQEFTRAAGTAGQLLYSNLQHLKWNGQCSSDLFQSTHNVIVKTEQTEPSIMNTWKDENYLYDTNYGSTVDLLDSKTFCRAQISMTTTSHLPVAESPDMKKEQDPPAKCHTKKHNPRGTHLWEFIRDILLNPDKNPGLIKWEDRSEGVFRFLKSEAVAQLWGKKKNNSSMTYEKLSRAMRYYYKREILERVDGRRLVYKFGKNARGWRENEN
The following applies: protein: recombinant; tags: N-terminal GST; dsDNA, one strand shown. In a few lines: as §1

The target in a further test is SPI1 (Homo sapiens, UniProt P17947 1-270). The following applies: protein: recombinant; tags: N-terminal GST; dsDNA, one strand shown. In a few lines: as §1
A further test has as its target SPIB (Homo sapiens, UniProt Q01892 1-262). The following applies: protein: recombinant; tags: N-terminal GST; dsDNA, one strand shown. In outline: as §1
Another test deals with T6, ELK3 (Homo sapiens, UniProt P41970 1-407).
T6 sequence: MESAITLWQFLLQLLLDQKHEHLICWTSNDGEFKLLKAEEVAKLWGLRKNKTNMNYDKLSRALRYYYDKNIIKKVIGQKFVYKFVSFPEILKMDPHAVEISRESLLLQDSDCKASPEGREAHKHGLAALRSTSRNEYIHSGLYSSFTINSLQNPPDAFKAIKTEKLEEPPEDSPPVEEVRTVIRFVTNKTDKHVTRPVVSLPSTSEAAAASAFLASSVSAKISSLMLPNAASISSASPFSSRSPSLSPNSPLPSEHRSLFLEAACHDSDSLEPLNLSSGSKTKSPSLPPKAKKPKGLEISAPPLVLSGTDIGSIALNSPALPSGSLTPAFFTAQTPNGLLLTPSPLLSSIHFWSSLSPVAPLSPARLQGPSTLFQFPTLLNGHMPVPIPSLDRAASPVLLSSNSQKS
The settings on record: protein: recombinant; tags: N-terminal GST; dsDNA, one strand shown. In a few lines:
as §1

For a further test, the target named is T7, FEV (Homo sapiens, UniProt Q99581 1-238).
T7 sequence: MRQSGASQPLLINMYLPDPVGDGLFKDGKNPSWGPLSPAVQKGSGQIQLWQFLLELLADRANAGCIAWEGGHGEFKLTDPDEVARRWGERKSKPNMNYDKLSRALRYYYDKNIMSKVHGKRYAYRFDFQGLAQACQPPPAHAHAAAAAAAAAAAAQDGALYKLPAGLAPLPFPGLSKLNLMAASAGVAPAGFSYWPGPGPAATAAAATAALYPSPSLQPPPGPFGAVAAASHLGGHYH
The following applies: protein: recombinant; tags: N-terminal GST; dsDNA, one strand shown. In outline:
as §1

The target of another test is ETV5 (Homo sapiens, UniProt P41161 1-510). The following applies: protein: recombinant; tags: N-terminal GST; dsDNA, one strand shown. In a few lines:
as §1

The target in the next test is HSF1 (Homo sapiens, UniProt Q00613 1-529). The following applies: protein: recombinant; tags: N-terminal GST; chain copies: 3; dsDNA, one strand shown. In a few lines:
as §1

A further test addresses T8, SPIC (Homo sapiens, UniProt Q8N5J4 1-248).
T8 sequence: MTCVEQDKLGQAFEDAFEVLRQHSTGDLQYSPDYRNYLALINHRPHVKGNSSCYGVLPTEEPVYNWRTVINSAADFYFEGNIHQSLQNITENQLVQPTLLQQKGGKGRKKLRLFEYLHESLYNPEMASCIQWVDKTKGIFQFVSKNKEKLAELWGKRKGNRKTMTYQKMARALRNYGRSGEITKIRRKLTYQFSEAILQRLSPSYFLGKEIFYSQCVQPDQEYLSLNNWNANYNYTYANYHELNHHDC
The settings on record: protein: recombinant; tags: N-terminal GST; dsDNA, one strand shown. In a few lines: as §1

A further test has as its target ELF4 (Homo sapiens, UniProt Q99607 1-663). The settings on record: protein: recombinant; tags: N-terminal GST; dsDNA, one strand shown. In outline:
as §1

Another test concerns the target T9, ELK4 (Homo sapiens, UniProt P28324-2 1-405).
T9 sequence: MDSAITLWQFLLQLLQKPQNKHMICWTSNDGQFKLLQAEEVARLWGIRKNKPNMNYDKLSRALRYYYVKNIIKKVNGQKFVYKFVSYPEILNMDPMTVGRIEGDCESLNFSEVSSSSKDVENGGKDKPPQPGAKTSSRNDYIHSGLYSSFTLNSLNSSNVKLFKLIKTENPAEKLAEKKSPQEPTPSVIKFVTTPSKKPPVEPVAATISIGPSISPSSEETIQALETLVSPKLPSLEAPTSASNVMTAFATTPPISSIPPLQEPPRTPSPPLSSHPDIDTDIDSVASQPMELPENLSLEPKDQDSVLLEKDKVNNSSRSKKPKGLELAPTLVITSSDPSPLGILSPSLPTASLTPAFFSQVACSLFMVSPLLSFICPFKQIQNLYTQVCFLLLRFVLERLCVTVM
The settings on record: protein: recombinant; tags: N-terminal GST; dsDNA, one strand shown. In outline: as §1

A further test concerns the target T10, ETV2 (Homo sapiens, UniProt O00321 1-342).
T10 sequence: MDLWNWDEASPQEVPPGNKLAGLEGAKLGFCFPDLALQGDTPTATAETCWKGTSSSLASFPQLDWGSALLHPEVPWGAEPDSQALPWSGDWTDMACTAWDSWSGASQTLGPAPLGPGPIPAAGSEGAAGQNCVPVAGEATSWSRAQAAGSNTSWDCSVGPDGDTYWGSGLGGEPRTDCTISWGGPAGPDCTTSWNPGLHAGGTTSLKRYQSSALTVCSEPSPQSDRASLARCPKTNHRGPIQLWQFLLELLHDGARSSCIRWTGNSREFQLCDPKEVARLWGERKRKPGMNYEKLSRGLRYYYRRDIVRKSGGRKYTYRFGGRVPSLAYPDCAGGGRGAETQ
The following applies: protein: recombinant; tags: N-terminal GST; dsDNA, one strand shown. In a few lines:
as §1

The next test concerns the target T11, ELF3 (Homo sapiens, UniProt P78545 1-371).
T11 sequence: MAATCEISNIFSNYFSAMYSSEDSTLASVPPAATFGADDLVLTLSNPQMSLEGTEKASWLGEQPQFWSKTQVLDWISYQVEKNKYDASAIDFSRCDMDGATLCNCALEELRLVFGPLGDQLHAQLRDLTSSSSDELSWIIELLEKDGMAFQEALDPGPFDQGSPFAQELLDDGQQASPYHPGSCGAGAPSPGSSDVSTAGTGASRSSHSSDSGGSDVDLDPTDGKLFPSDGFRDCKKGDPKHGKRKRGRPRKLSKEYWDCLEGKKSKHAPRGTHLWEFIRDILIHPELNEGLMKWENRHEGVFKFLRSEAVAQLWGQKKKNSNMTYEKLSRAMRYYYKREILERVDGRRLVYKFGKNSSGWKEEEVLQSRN
The settings on record: protein: recombinant; tags: N-terminal GST; dsDNA, one strand shown. In outline: as §1

The target in another test is CRX (Homo sapiens, UniProt O43186 1-299). The following applies: protein: recombinant; tags: N-terminal GST; dsDNA, one strand shown. In outline: as §1
Chain of CRX (O43186 whole entry): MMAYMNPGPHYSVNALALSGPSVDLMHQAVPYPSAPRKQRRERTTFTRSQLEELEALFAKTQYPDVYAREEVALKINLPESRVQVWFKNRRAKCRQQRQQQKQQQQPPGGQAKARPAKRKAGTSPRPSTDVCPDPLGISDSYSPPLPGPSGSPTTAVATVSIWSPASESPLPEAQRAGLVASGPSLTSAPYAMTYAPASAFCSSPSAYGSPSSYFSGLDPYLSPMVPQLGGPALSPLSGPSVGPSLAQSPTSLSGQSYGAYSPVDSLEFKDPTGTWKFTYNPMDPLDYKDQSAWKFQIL
A further test has as its target ETV1 (Homo sapiens, UniProt P50549 1-477). The settings on record: protein: recombinant; tags: N-terminal GST; dsDNA, one strand shown. In outline: as §1

Chain of ELF4 (Q99607 whole entry): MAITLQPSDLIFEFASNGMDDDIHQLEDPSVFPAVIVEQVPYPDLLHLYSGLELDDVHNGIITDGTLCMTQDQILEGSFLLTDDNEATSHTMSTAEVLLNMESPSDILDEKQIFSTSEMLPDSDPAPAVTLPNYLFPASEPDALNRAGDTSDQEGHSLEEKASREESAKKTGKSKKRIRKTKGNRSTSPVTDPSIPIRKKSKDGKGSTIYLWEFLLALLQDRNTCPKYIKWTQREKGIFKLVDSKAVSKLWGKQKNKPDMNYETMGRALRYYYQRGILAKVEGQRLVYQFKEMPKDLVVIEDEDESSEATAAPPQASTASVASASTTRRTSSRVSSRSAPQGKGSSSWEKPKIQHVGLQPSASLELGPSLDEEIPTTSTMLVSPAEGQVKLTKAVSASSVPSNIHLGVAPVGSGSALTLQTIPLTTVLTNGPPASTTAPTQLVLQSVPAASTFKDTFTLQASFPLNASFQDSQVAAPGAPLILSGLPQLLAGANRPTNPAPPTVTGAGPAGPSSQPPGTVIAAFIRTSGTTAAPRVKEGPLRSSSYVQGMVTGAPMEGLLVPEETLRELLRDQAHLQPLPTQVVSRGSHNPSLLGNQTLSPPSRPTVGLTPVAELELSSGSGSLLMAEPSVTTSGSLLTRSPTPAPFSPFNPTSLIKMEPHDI
Chain of SPIB (Q01892 whole entry): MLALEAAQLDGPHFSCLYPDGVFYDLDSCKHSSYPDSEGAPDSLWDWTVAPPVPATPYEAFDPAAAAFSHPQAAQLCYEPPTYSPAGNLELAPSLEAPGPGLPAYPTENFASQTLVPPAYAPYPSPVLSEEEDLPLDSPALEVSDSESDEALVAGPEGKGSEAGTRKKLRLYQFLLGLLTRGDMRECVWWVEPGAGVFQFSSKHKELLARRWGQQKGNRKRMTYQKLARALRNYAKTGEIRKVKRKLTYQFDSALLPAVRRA
Chain of ETV5 (P41161 whole entry): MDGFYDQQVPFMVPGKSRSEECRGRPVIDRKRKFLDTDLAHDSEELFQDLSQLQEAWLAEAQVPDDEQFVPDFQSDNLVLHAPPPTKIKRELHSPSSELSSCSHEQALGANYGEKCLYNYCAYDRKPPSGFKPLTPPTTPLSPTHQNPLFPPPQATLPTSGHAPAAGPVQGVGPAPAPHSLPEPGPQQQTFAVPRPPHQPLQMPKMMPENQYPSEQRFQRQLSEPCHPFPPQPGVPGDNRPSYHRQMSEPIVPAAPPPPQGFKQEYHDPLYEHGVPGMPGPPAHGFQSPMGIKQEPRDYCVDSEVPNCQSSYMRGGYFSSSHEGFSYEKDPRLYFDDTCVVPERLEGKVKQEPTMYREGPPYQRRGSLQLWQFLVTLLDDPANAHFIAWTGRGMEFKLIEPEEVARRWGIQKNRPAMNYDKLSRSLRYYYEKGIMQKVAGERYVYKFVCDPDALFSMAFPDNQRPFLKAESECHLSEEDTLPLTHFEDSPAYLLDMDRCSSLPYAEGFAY
Chain of ETV1 (P50549 whole entry): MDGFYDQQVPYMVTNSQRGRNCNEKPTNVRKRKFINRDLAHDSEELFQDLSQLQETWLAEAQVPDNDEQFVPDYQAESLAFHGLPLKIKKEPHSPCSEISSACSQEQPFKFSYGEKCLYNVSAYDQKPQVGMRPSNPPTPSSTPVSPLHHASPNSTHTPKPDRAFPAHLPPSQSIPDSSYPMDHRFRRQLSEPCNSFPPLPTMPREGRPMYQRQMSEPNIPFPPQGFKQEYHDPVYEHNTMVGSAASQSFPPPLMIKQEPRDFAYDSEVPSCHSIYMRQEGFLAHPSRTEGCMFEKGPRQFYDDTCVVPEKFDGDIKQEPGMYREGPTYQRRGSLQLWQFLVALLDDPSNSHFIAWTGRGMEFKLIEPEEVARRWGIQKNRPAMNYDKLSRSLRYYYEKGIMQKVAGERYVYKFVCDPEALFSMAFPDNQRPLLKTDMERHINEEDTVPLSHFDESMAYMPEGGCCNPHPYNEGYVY
Chain of HSF1 (Q00613 whole entry): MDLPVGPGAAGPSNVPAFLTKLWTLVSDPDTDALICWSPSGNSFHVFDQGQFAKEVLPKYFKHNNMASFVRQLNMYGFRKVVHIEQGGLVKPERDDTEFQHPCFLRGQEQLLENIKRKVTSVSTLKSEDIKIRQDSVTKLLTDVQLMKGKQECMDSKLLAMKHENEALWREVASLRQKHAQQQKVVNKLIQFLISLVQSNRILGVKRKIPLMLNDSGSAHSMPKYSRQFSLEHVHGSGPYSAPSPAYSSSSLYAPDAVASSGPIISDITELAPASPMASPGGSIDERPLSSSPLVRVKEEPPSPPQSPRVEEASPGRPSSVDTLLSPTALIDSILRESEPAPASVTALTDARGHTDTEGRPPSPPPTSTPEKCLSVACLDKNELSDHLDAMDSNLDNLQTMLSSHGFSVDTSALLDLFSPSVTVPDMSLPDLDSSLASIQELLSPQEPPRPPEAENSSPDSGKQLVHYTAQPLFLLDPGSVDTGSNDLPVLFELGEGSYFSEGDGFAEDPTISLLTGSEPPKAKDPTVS

In the case of CCTCTG, the binding signal in the test with FLI1 was 1.57 fold enrichment (6-mer frequency, TF over GST control); with ELK1, 1.75 fold enrichment (6-mer frequency, TF over GST control); in the test with GABPA, 1.63 fold enrichment (6-mer frequency, TF over GST control); with ERG, 1.62 fold enrichment (6-mer frequency, TF over GST control); with ELF1 it was 1.65 fold enrichment (6-mer frequency, TF over GST control); with EHF, 1.67 fold enrichment (6-mer frequency, TF over GST control). Also, the binding signal with SPI1 is 1.63 fold enrichment (6-mer frequency, TF over GST control); with SPIB, 1.6 fold enrichment (6-mer frequency, TF over GST control); with ELK3, 1.58 fold enrichment (6-mer frequency, TF over GST control); with FEV, 1.48 fold enrichment (6-mer frequency, TF over GST control); with ETV5, 1.56 fold enrichment (6-mer frequency, TF over GST control); with HSF1, 1.39 fold enrichment (6-mer frequency, TF over GST control). In addition, the binding signal was 1.44 fold enrichment (6-mer frequency, TF over GST control) with SPIC; 1.66 fold enrichment (6-mer frequency, TF over GST control) with ELF4; 1.9 fold enrichment (6-mer frequency, TF over GST control) with ELK4; 1.5 fold enrichment (6-mer frequency, TF over GST control) with ETV2; 1.73 fold enrichment (6-mer frequency, TF over GST control) with ELF3; 1.36 fold enrichment (6-mer frequency, TF over GST control) with CRX. Moreover, the binding signal with ETV1 was 1.67 fold enrichment (6-mer frequency, TF over GST control).
